# Compounds without any hit were thinned out: in the full panel of roughly 83,000, 20% have a hit.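 Assay: single dose, 48 h. Readout: percent growth (0 = no net growth; negative = cell death). Active: <10.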 Values without a mark were called inactive. Activity calls are given as the source filed them.
# How the values were obtained:
# Assay in all cases: NCI-60 one-dose screen, 48 h (100 = growth as untreated, 0 = no growth, -100 = all killed)
# Details in all cases: 10 µM
# NCI-H23 lung = tested on: NCI-H23 lung
# NCI-H226 lung = tested on: NCI-H226 lung
# NCI-H322M lung = tested on: NCI-H322M lung
# HOP-62 NSCLC = tested on: HOP-62 NSCLC
# HOP-92 NSCLC = tested on: HOP-92 NSCLC
# NCI-H522 lung = tested on: NCI-H522 lung
# A549/ATCC NSCLC = tested on: A549/ATCC NSCLC
# 786-0 renal = tested on: 786-0 renal
# COLO 205 colon = tested on: COLO 205 colon
# NCI-H460 lung = tested on: NCI-H460 lung
SMILES,growth (NCI-H23 lung),growth (NCI-H226 lung),growth (NCI-H322M lung),growth (HOP-62 NSCLC),growth (HOP-92 NSCLC),growth (NCI-H522 lung),growth (A549/ATCC NSCLC),growth (786-0 renal),growth (COLO 205 colon),growth (NCI-H460 lung)
CN(C)c1ccc2cc(-c3cc4c(oc3=O)-c3ccccc3OC4O)c(=O)oc2c1 (stereo unspecified),-3.16% (active),-14.9% (active),39%,12.1%,-49.1% (active),-57.2% (active),39.5%,-15.7% (active),-56.2% (active),–
Nc1nc(SCC#CCCl)c2[nH]cnc2n1,66.2%,65.1%,62.7%,94.2%,39.9%,20.1%,54.5%,41.5%,47.7%,–
CCN(CC)c1ccc(/C=C/C2=[N+](C)c3ccccc3C2(C)C)c(C)c1,11.1%,17.7%,27.6%,5.39% (active),-19.5% (active),-14.4% (active),9.85% (active),13.1%,-58.4% (active),–
COc1ccc(NC(=O)c2sc3nc4c(cc3c2N)C(O)CCC4)cc1 (stereo unspecified),98.5%,101%,30.6%,117%,85.2%,99.8%,70%,94.8%,110%,–
COc1ccc(C2C=C(c3ccc(OC)c(OC)c3)N=C3SC=CN32)c(Br)c1 (stereo unspecified),89.3%,70.7%,87.5%,103%,77.5%,60.8%,82.3%,92.3%,94.8%,–
Cc1ccc(/C(CS(=O)(=O)c2ccc(C)cc2)=N\O)cc1,99.9%,93.6%,104%,111%,87.4%,97%,94.6%,102%,118%,–
COc1cc(OC)cc(-c2ccc(-c3ccc(C(=N)N)cn3)o2)c1,61.6%,60.7%,2.03% (active),6.78% (active),-21.8% (active),-50.7% (active),4.73% (active),-40.2% (active),-56.9% (active),–
c1ccc(CNc2nc(Nc3ccc(-c4nc5ccccc5[nH]4)cc3)c3cn[nH]c3n2)cc1,14.5%,39.6%,28.6%,-17.4% (active),14.7%,-45.7% (active),4.29% (active),-78.4% (active),-60.1% (active),–
CC(=O)Oc1ccc(C2=Cc3ccc(OC(C)=O)cc3OC2C)cc1 (stereo unspecified),49.3%,82.9%,98.2%,81.8%,69.4%,17.2%,61.5%,47.5%,102%,–
COc1ccc(-c2oncc2-c2cc(OC)c3c(c2)OCO3)cc1,47.7%,77.5%,39%,33.2%,-3.69% (active),3.28% (active),27.7%,36.6%,15%,–
COC(=O)[C@]12CC[C@@H](C)[C@H](C)[C@@H]1C1=CC[C@@H]3[C@@]4(C)C/C(=N\O)[C@H](O)[C@@]5(C)COC(=C45)C[C@@]3(C)[C@]1(C)CC2,-75.7% (active),-76.7% (active),-77.2% (active),-96.7% (active),-79% (active),-84.7% (active),-90.6% (active),-81% (active),–,–
Cc1[nH]nc2c(=S)[nH]c(=O)[nH]c12,103%,94.3%,103%,105%,87.9%,98.7%,100%,97.3%,109%,–
O=C1CC[C@@H](C(=O)N[C@H]2CSSC[C@@H](C(=O)NCCc3ccccc3)NC(=O)[C@H](Cc3ccccc3)NC(=O)[C@@H]3CCCN3C(=O)[C@@H]3CCCN3C2=O)N1,–,–,–,55.1%,–,–,–,–,–,–
COc1cc(C2C(C#N)=C(c3c[nH]c4ccccc34)Nc3nc(N)[nH]c(=O)c32)cc(OC)c1OC (stereo unspecified),–,–,–,82.9%,–,–,–,–,–,–
N=C(N)c1ccc(-c2ccc(-c3cccs3)s2)nc1,71.2%,67.6%,–,66.5%,-9.04% (active),72.8%,2.67% (active),56.2%,-94% (active),-22% (active)
COc1cc(-c2nc3cc(Cl)c(Cl)cc3[nH]2)ccc1OCC(=O)NN,92.8%,90.5%,–,72%,94%,67.5%,71%,96.1%,108%,84.8%
Cc1cccc2c1O/C(=C\c1ncc([N+](=O)[O-])n1C)C2=O,-13.7% (active),-25% (active),–,-33.5% (active),-32.6% (active),-55.8% (active),-25.7% (active),-28.5% (active),-52.3% (active),-29.1% (active)

# Source: PubChem BioAssay (NCI)
